“And” between values parts separate entries of the source, which are not always exact repeats. Equal entries are not always repeated. In all, about 5,500 compounds went through this assay and about 2,000 (36%) were called active. Another 18% or so got no clear call; they are omitted. No stated cut-off is given here; in the data, active means normalized growth mostly below about 0.91 (no sharp cut-off); inconclusive means no clear call, values can overlap the other calls; inactive means mostly above about 0.92. The list shows a part of the results.
Assay: chemical genetic growth profiling, strain panel (AID 1159580);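 further: tested at 20 µM; growth read once vehicle control cultures reached saturation at 30 °C; 1 = growth at the plate median or of vehicle wells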
Conditions: S. cerevisiae deletion strains, growth OD

Measured: normalized growth

CC(=O)N[C@@H](Cc1c[nH]c2ccccc12)C(=O)O
inactive: locus YAL013W, strain DEP1, stronger effect = lower value 1.01 | locus YAL021C, strain ccr4, stronger effect = lower value 0.991 | locus YAL026C, strain drs2, stronger effect = lower value 0.978 | locus YAL030W, strain snc1, stronger effect = lower value 0.999 | locus YBL061C, strain skt5, stronger effect = lower value 0.975 | locus YBR009C, strain hhf1, stronger effect = lower value 1.03 | locus YBR021W, strain FUR4, stronger effect = lower value 0.998 | locus YBR023C, strain chs3, stronger effect = lower value 0.996 | locus YBR171W, strain sec66, stronger effect = lower value 0.977 | locus YBR229C, strain ROT2, stronger effect = lower value 1 | locus YBR231C, strain swc5, stronger effect = lower value 0.981 | locus YBR279W, strain paf1, stronger effect = lower value 0.982 | locus YCL011C, strain gbp2, stronger effect = lower value 0.982 | locus YCL016C, strain dcc1, stronger effect = lower value 0.97 | locus YCL029C, strain bik1, stronger effect = lower value 1.03 | locus YCL061C, strain MRC1, stronger effect = lower value 0.991 | locus YCL069W, strain vba3, stronger effect = lower value 0.979 | locus YCR088W, strain abp1, stronger effect = lower value 0.992 | locus YDL005C, strain med2, stronger effect = lower value 0.971 | locus YDL035C, strain GPR1, stronger effect = lower value 1.01 | locus YDL040C, strain nat1, stronger effect = lower value 0.983 | locus YDL074C, strain BRE1, stronger effect = lower value 1.03 | locus YDL101C, strain DUN1, stronger effect = lower value 1.02 | locus YDL134C, strain PPH21, stronger effect = lower value 0.987 | locus YDL185W, strain tfp1, stronger effect = lower value 1.01 | locus YDL192W, strain arf1, stronger effect = lower value 1.01 | locus YDR001C, strain nth1, stronger effect = lower value 0.992 | locus YDR069C, strain doa4, stronger effect = lower value 0.998 | locus YDR101C, strain arx1, stronger effect = lower value 1.01 | locus YDR137W, strain rgp1, stronger effect = lower value 0.968 | locus YDR150W, strain NUM1, stronger effect = lower value 1 | locus YDR159W, strain sac3, stronger effect = lower value 1.01 | locus YDR162C, strain NBP2, stronger effect = lower value 1.01 | locus YDR195W, strain ref2 0.942 | locus YDR297W, strain sur2, stronger effect = lower value 0.994 | locus YDR318W, strain mcm21, stronger effect = lower value 1.02 | locus YDR334W, strain swr1, stronger effect = lower value 0.981 | locus YDR335W, strain msn5, stronger effect = lower value 0.987 | locus YDR388W, stronger effect = lower value 1.03 | locus YDR392W, strain spt3, stronger effect = lower value 0.988 | locus YDR502C, strain sam2, stronger effect = lower value 1.02 | locus YEL003W, strain gim4, stronger effect = lower value 0.986 | locus YEL037C, strain rad23, stronger effect = lower value 0.986 | locus YEL061C, strain CIN8 (second series), stronger effect = lower value 0.985 | locus YEL061C, strain CIN8, stronger effect = lower value 1 | locus YER015W, strain faa2, stronger effect = lower value 0.991 | locus YER016W, strain bim1, stronger effect = lower value 0.953 | locus YER110C, stronger effect = lower value 1.02 | locus YER111C, strain swi4, stronger effect = lower value 0.971 | locus YER155C, strain BEM2 (second series), stronger effect = lower value 0.982 | locus YER155C, strain BEM2, stronger effect = lower value 0.997 | locus YER167W, strain BCK2, stronger effect = lower value 1.01 | locus YFR010W, strain ubp6, stronger effect = lower value 1 | locus YGL078C, strain dbp3, stronger effect = lower value 1.01 | locus YGL086W, strain mad1, stronger effect = lower value 1.02 | locus YGL167C, strain pmr1, stronger effect = lower value 0.983 | locus YGL173C, strain kem1, stronger effect = lower value 0.985 | locus YGL227W, strain vid30, stronger effect = lower value 0.984 | locus YGL240W, strain doc1, stronger effect = lower value 1.02 | locus YGL248W, strain PDE1, stronger effect = lower value 1.04 | locus YGL253W, strain hxk2, stronger effect = lower value 0.979 | locus YGR078C, strain PAC10, stronger effect = lower value 1.01 | locus YGR135W, strain pre9, stronger effect = lower value 1.03 | locus YGR229C, strain SMI1, stronger effect = lower value 1.01 | locus YGR252W, strain gcn5, stronger effect = lower value 1.02 | locus YHR013C, strain ard1, stronger effect = lower value 0.952 | locus YHR027C, strain rpn1, stronger effect = lower value 0.976 | locus YHR030C, strain SLT2, stronger effect = lower value 1 and 0.996 | locus YHR079C, strain IRE1 (second series), stronger effect = lower value 1.02 | locus YHR079C, strain IRE1, stronger effect = lower value 0.987 | locus YHR094C, strain hxt1, stronger effect = lower value 1.01 | locus YHR129C, strain ARP1, stronger effect = lower value 1 | locus YHR142W, strain chs7, stronger effect = lower value 0.977 | locus YHR200W, strain rpn10, stronger effect = lower value 1.02 | locus YIL066C, strain RNR3, stronger effect = lower value 1 | locus YIL073C, strain SPO22, stronger effect = lower value 1.04 | locus YIL125W, strain kgd1, stronger effect = lower value 1.01 | locus YIR030C, strain dcg1, stronger effect = lower value 1.02 | locus YJL092W, strain hpr5, stronger effect = lower value 0.986 | locus YJL095W, strain BCK1 (second series), stronger effect = lower value 0.996 | locus YJL095W, strain BCK1, stronger effect = lower value 1.05 and 0.998 | locus YJL115W, strain asf1, stronger effect = lower value 0.978 | locus YJL129C, strain trk1, stronger effect = lower value 0.956 | locus YJL134W, strain LCB3, stronger effect = lower value 1.01 | locus YJL154C, strain vps35, stronger effect = lower value 0.968 | locus YJL164C, strain tpk1, stronger effect = lower value 0.988 | locus YJL166W, strain qcr8, stronger effect = lower value 1.01 | locus YJL168C, strain set2, stronger effect = lower value 1.02 | locus YJL187C, strain SWE1 (second series), stronger effect = lower value 1.01 | locus YJL187C, strain SWE1, stronger effect = lower value 0.987 | locus YJR043C, strain POL32, stronger effect = lower value 1.03 | locus YJR066W, strain TOR1, stronger effect = lower value 0.901

From PubChem BioAssay AID1159580 (chemical genetic matrix, 2015)
